Results taken from PubChem BioAssay.
Active and inactive are the calls of the source.

Legend:
[1] = tested on: PRMT1 (protein arginine N-methyltransferase 1); test: PRMT1 binders on small-molecule microarrays, primary screen, biochemical, small-molecule microarray, 635 nm fluorescence (AID 1088); details: small-molecule microarray binding, higher = more signal;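 note: binding of Prmt1 protein to compounds spotted on small-molecule microarray slides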
[2] = yeast growth modulation, basal conditions, primary screen, YJM789 clinical isolate, OD600, 24 h (AID 1089);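 note: growth of clinical yeast isolate S. cerevisiae YJM 789 seeded 1000 cells per well; test concentration not given here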; details: S. cerevisiae YJM789 growth, higher = more signal, called active from +8 up or from −8 down
[3] = fission yeast growth modulation, primary screen, strain 972, OD600, 24 h, no modulator (AID 1090);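 note: basal condition with compound alone and no growth modifier present; test concentration not given here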; details: S. pombe 972 growth, higher = more signal, called active from +8 up or from −8 down
[4] = S. cerevisiae growth modulation with rapamycin, primary screen, strain BY4716, OD600, 96 h (AID 1091); details: higher = more signal, called active from +8 up or from −8 down; note: test concentration not given here
[5] = biological target: Torsin-1A-interacting protein 2 (Homo sapiens) (UniProt Q8NFQ8); test: LULL1 binders on small-molecule microarray, primary screen, cell lysate, human LULL1 lysate, 635/667 nm fluorescence (AID 1092); details: hLULL1 lysate binding, 635 nm fluorescence, higher = more signal;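 note: probe is lysate of COS7 cells overexpressing human LULL1; score merges per-feature 667 nm fluorescence with signal-to-noise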
[6] = E. coli growth modulation, two-sided OD650, primary screen, E. coli filamentation project, strain DRC41, 24 h (AID 1093); details: OD650, 24 h, higher = more signal, called active from +8 up or from −8 down;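 note: MC1000 strain lacking acrAB efflux and sulA so SOS filamentation is blocked; test concentration not given here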
[7] = small-molecule microarray binders of probe aLefty2, primary screen, biochemical, biotinylated probe, 635/667 nm fluorescence (AID 1094); details: higher = more signal;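 note: score merges spot fluorescence near 667 nm with spot signal-to-noise ratio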
[8] = tested on: Noggin (protein binding on small-molecule microarray); test: Noggin binders on small-molecule microarray, primary screen, biochemical, 635/667 nm fluorescence (AID 1095); details: 635 nm fluorescence, higher = more signal;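 note: score merges 667 nm feature fluorescence with signal to noise over triplicate slides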
[9] = biological target: Neurogenic locus notch homolog protein 3 (Homo sapiens) (UniProt Q9UM47); test: NOTCH3 binders on small-molecule microarray, primary screen, biochemical, 635/667 nm fluorescence (AID 1096); details: NOTCH3 binding, 635 nm fluorescence, higher = more signal
[10] = small-molecule microarray binders of probe aEGFR, primary screen, biochemical, biotinylated probe, 635/667 nm fluorescence (AID 1097); details: higher = more signal;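 note: probe is a biotinylated anti-EGFR antibody binding compounds printed on slides; score combines fluorescence near 667 nm and signal to noise of each spot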

Chain of Torsin-1A-interacting protein 2 (Homo sapiens) (Q8NFQ8 whole entry, looked up): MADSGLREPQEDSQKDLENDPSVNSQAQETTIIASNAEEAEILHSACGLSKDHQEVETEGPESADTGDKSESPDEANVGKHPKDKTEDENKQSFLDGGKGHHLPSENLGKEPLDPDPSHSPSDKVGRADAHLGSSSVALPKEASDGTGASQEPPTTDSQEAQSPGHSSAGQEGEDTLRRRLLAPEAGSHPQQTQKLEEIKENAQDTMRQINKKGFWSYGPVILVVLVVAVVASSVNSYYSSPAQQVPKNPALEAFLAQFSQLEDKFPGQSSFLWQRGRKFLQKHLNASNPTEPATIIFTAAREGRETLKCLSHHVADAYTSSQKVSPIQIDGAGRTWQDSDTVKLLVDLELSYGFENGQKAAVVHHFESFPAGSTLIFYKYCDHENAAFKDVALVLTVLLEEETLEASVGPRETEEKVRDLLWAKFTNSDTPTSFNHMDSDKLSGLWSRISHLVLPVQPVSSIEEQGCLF
Chain of Neurogenic locus notch homolog protein 3 (Homo sapiens) (Q9UM47 whole entry, looked up): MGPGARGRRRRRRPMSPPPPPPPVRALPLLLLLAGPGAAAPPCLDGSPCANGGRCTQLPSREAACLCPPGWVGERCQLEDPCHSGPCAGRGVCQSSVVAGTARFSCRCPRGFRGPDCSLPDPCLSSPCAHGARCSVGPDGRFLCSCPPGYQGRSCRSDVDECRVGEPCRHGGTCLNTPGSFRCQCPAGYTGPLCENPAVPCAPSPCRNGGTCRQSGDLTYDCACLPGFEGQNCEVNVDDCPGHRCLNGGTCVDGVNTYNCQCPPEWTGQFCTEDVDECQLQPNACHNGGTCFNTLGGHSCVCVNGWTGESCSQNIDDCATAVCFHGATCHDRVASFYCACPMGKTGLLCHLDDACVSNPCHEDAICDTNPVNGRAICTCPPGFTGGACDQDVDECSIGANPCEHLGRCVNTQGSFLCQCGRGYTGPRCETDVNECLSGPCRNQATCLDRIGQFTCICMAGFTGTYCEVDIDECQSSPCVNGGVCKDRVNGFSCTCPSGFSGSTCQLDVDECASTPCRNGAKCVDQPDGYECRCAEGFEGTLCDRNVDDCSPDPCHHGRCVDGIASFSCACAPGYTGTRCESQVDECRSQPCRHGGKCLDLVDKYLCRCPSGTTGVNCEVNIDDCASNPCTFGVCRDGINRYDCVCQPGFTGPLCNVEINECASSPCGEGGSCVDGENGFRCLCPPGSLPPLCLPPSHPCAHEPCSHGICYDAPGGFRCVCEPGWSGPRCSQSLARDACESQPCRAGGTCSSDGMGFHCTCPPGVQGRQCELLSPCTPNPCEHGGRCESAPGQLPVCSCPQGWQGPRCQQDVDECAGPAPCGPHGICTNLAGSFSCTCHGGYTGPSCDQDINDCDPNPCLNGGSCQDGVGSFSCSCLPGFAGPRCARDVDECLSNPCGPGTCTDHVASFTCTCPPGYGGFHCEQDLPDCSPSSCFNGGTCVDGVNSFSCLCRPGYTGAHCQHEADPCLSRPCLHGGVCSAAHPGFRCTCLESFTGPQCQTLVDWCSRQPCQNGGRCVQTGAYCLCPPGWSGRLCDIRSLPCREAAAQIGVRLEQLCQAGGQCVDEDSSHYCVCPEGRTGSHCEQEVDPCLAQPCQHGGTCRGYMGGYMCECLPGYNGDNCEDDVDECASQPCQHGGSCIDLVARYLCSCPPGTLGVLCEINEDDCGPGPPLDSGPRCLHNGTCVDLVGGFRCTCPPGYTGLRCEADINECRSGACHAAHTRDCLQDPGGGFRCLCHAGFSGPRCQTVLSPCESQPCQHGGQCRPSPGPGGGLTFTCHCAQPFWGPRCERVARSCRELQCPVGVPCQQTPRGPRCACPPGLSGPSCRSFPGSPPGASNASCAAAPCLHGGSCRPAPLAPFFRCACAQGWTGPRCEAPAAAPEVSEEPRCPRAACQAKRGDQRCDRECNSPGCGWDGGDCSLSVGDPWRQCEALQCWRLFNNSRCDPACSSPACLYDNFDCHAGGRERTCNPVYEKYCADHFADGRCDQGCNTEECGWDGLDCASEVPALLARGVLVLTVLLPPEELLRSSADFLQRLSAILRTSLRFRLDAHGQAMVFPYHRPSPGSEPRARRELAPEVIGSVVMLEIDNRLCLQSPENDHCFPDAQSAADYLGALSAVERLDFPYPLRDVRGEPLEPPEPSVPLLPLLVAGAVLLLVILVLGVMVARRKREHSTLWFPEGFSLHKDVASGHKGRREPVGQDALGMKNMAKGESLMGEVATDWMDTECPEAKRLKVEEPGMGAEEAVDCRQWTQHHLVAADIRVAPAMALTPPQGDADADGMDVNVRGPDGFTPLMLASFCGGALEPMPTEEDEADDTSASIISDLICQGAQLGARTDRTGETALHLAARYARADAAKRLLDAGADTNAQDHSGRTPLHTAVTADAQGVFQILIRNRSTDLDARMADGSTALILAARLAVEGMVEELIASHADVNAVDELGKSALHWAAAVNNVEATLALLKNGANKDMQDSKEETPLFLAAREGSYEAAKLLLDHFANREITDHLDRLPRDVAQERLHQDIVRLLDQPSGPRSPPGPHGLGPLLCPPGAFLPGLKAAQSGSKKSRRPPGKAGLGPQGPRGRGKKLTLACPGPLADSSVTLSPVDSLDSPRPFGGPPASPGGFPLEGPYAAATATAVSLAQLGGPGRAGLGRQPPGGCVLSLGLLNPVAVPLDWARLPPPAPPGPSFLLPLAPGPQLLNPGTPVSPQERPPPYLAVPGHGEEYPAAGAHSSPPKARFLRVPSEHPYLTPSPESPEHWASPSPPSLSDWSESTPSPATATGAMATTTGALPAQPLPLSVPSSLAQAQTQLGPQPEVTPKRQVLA

Compound	composite z-score [1]	z-score [2]	z-score [3]	z-score [4]	composite z-score [5]	z-score [6]	composite z-score [7]	composite z-score [8]	composite z-score [9]	composite z-score [10]
CCCC[C@@H]1C[C@H]1[C@@H](NC(=O)c1ccco1)c1ccccc1	-0.206	-0.867 (inactive)	-15.3 (active)	-0.0654 (inactive)	-0.832	-1.61 (inactive)	-0.121	-1.77	-0.716	-0.25
C=CCOC(=O)[C@@H]1[C@H]2C(=O)O[C@H](c3ccccc3)[C@H](c3ccccc3)N2[C@H](c2ccc(OCCOC(=O)[C@H]3C[C@H]4C(=O)N[C@@H](CC(C)C)C(=O)N4[C@H]3c3cccc(OCCO)c3)cc2)[C@@]12C(=O)Nc1ccc(I)cc12	1.53	0.705 (inactive)	0.492 (inactive)	2.65 (inactive)	2.66	0.147 (inactive)	-0.0849	1.58	1.06	-0.0769
COCCCNC(=O)[C@@]1(Cc2ccccc2I)c2ccccc2C(=O)N(Cc2ccccc2)[C@H]1c1ccc(CO)cc1	0.96	0.411 (inactive)	0.512 (inactive)	0.951 (inactive)	1.62	0.0006 (inactive)	-0.204	-1.27	-1.37	-0.302
C#C[C@H]1Oc2ccccc2S(=O)(=O)N2CCC[C@@H]12	-0.513	-0.346 (inactive)	-0.133 (inactive)	-1.55 (inactive)	-0.607	-0.738 (inactive)	-0.0804	0.636	-0.226	-0.0564
COc1ccc(C#Cc2ccc3c(c2)[C@]2(C(=O)N3)[C@H](C(=O)N3CCc4cc(OC)c(OC)cc4C3)[C@H]3C(=O)O[C@H](c4ccccc4)[C@H](c4ccccc4)N3[C@@H]2c2ccc(OCCO)cc2)cc1	1.55	3.09 (inactive)	2.07 (inactive)	6.17 (inactive)	2.51	1.9 (inactive)	-0.0728	1.48	1.17	0.102
C=CCOC(=O)[C@H]1[C@@H]2C(=O)O[C@@H](c3ccccc3)[C@@H](c3ccccc3)N2[C@@H](c2ccc(OCCOC(=O)[C@@H]3C[C@@H]4C(=O)NCC(=O)N4[C@@H]3c3ccc(O)cc3)cc2)[C@]12C(=O)Nc1ccc(I)cc12	1.55	0.591 (inactive)	0.0218 (inactive)	2.48 (inactive)	2.57	-0.375 (inactive)	-0.205	1.64	1.11	-0.0788
Cc1cc(C)c(C(O)C2C=CC3C(=O)NC(=O)C3N2Nc2ccccn2)c(C)c1 (stereo not given)	0.442	0.441 (inactive)	1.11 (inactive)	0.415 (inactive)	1.65	-1.16 (inactive)	0.0961	0.0197	0.525	0.0221
CCN(CC)c1ccc(N2CC=CC34O[C@@H]5C=CCCOC(=O)C5[C@H]3C(=O)N(CCCO)[C@@H]4C2=O)cc1 (stereo not given in full)	-0.664	-0.452 (inactive)	-0.983 (inactive)	-0.282 (inactive)	-1.02	1.87 (inactive)	-0.122	0.232	-0.155	-0.162
COc1ccc([Si](C)(C)[C@@H]2[C@@H](CCn3cc([C@H](O)c4ccccc4)nn3)O[C@]3(C(=O)N(C)c4ccccc43)[C@H]2C)cc1	0.384	-0.842 (inactive)	0.324 (inactive)	-0.112 (inactive)	1.96	-0.036 (inactive)	-0.166	-0.133	-0.0523	-0.0828
CC(=O)NCCCC[C@@H]1NC(=O)[C@@H]2C[C@H](C(=O)NCc3ccc(F)cc3)[C@H](c3ccc(O)cc3)N2C1=O	1.54	-0.36 (inactive)	-1.36 (inactive)	-0.713 (inactive)	2.41	1.53 (inactive)	-0.128	1.67	0.208	-0.122
C=CCC(OC(C)=O)[C@@H]1[C@@H](N(Cc2cc3ccccc3o2)C(=O)c2ccc(C)cc2)c2cc(OCCCO)ccc2N1C(=O)c1ccc(-c2ccccc2)cc1 (stereo not given in full)	-0.486	-6.89 (inactive)	-1.27 (inactive)	-2.17 (inactive)	0.666	-0.818 (inactive)	0	0.132	-0.217	-0.258
COCCOC(=O)N1C(=O)[C@@]2(c3cc(C#Cc4ccc(OC)cc4)ccc31)[C@H](c1ccc(OCCO)cc1)N1[C@H](c3ccccc3)[C@H](c3ccccc3)OC(=O)[C@H]1[C@@H]2C(=O)N1CCc2cc(OC)c(OC)cc2C1	1.56	2.81 (inactive)	1.39 (inactive)	7.07 (inactive)	0.434	1.56 (inactive)	-0.202	1.28	1.12	-0.02
C=CCC(OC(C)=O)[C@@H]1[C@@H](N(Cc2ccc(-c3ccccc3)cc2)C(=O)c2ccc(C)cc2)c2cc(OCCCO)ccc2N1C(=O)Cc1ccc(OC)cc1 (stereo not given in full)	1.1	-2.3 (inactive)	-1.13 (inactive)	-0.713 (inactive)	0.178	1.26 (inactive)	-0.166	0.0438	0.338	-0.109
CC(C)(C)OC(=O)CC[C@@]1(C(N)=O)N=C(c2ccc(OCCCO)cc2)O[C@@H]1c1ccccc1N=[N+]=[N-]	1.16	0.745 (inactive)	-0.86 (inactive)	-0.579 (inactive)	3.41	0.77 (inactive)	0.0539	0.465	0.976	-0.019
C=C(CCCC)C(=O)CC[C@H](OC(C)=O)c1ccc(CO)o1	1.47	1.04 (inactive)	-1.43 (inactive)	-0.181 (inactive)	0.616	1.38 (inactive)	-0.0339	0.53	0.137	-0.182
C[N+](C)(C)CCCC[C@@H]1NC(=O)[C@H]2C[C@@H](C(=O)O)[C@@H](c3cccc(OCCO)c3)N2C1=O	1.54	-1.28 (inactive)	-0.362 (inactive)	-0.498 (inactive)	3.79	0.0136 (inactive)	1.5	1.83	1.1	1.06
C=C(C(=O)CC[C@@H](OC(=O)c1cccnc1)c1ccc(CO)o1)C(C)C	1.54	0.813 (inactive)	-0.485 (inactive)	-0.0796 (inactive)	1.97	-0.601 (inactive)	-0.0415	1.53	1.14	-0.0697
O=C(NCC(O)CO)[C@@]1(Cc2ccccc2)N=C(c2ccc(OCCCO)cc2)O[C@H]1c1ccccc1 (stereo not given in full)	0.814	-0.738 (inactive)	-0.456 (inactive)	-1.26 (inactive)	3.57	1.62 (inactive)	0.491	0.431	-0.376	0.298
COCCCNC(=O)[C@@]1(Sc2ccc(C)cc2)CC(=O)N(Cc2ccccc2)[C@@H]1c1ccc(CO)cc1	0.983	-0.0867 (inactive)	0.163 (inactive)	-0.455 (inactive)	2.66	-0.0977 (inactive)	-0.27	-0.408	-0.0703	0.03
